# Results from the supplement of paper PMC8728848.
# Many of the other results were omitted from the sample, so the strongest signals are more common in it than they were.
# B1: CcfD (Bacteroides vulgatus), A6KYX8 (protein)
# chain: MKYKNYFKSIIYLALGAFTLGSCEDFLDRQEDEKLTFDKIWESRNTTQQYWLNAMSFLPNENGSLQGDTEPYLGASDECTIAYDRQYRWINFGTWNPSQVPYYKMDHYYKGIRECNIFLQNVYKCSDPLVTKDQLDEWYWQTRFARAYYYFLMMRDYGPVFLLGDDLLDFTASTEELYRPRNTWDQCVNYVVSEMTQCAESGVVLQQSDLPAAKWGLATVGTCHAVISRLLLYSARPLFNGNKLYSTVKNPDAPDFPELSGVKLFPELDNTKWQKAAEAAKKLIDNPCYELYRAGNDNPYEDYYGVTHETWNKELIWTDRYNGLFSWGVGTVPTGVAGTAYGAVGPTQALVDAYAMNTGWYPITGYEADGTPIVEPLSGYELASELEKSSWIYPSGGWSNKADFEIEAPNMYKDREPRFYVTVFFGGNQWLHGNSATSISFAKGGNGNKSHDYPKSGYLCNRFYDHKLNSSEGQWGNITFPVFRLGEIYLNFIEAVLECKKNGVALDPSYEALAMEKWADLRKRAGLDPITSIYGQVSTEELIQLCRKERQIELAFERHRYFDTRTWMIATQTDNGKMYGMNTSCPLDAGMKGTETPDGFWERTAFETRVFQNKHYLYPFSQRELDRNKLLTQNYGW
# Experiments:
# Assay in all cases: glycan array binding signal (z-score within array); higher = stronger binding
# Conditions in all cases: glycan notation: IUPAC condensed, linker removed
# [1] = target: Fuc(a1-2)Gal(b1-4)Fuc(a1-3)]GlcNAc(b1-2)Man(a1-3)[Fuc(a1-2)Gal(b1-4)[Fuc(a1-3)]GlcNAc(b1-2)Man(a1-6)]Man(b1-4)GlcNAc(b1-4)GlcNAc
# Procedure, shortened: (§1)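 Columns mapping to the same glycan were averaged after glycan names were converted to IUPAC-condensed notation. The data come from 3228 arrays in the Consortium for Functional Glycomics database, limited to those with an available protein sequence. Binding is reported as a within-array Z-score averaged across arrays of one protein sequence and across linkers.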
# [2] = target: Fuc(a1-2)Gal(b1-4)GlcNAc(b1-2)Man(a1-3)[Fuc(a1-2)Gal(b1-4)GlcNAc(b1-2)Man(a1-6)]Man(b1-4)GlcNAc(b1-4)GlcNAc
# Procedure, shortened: as §1
# [3] = target: Fuc(a1-2)Gal(b1-4)GlcNAc(b1-3)Gal(b1-4)GlcNAc(b1-2)Man(a1-3)[Fuc(a1-2)Gal(b1-4)GlcNAc(b1-3)Gal(b1-4)GlcNAc(b1-2)Man(a1-6)]Man(b1-4)GlcNAc(b1-4)GlcNAc
# Procedure, shortened: as §1
# [4] = target: Fuc(a1-2)Gal(b1-4)GlcNAc(b1-6)GalNAc
# Procedure, shortened: as §1
# [5] = target: Fuc(a1-2)Gal(b1-4)GlcNAc6S
# Procedure, shortened: as §1
# [6] = target: Fuc(a1-2)Gal(b1-4)[Fuc(a1-3)]GlcNAc(b1-3)GalNAc
# Procedure, shortened: as §1
# [7] = target: Fuc(a1-2)[Gal(a1-3)]Gal(b1-3)GlcNAc(b1-2)Man(a1-3)[Fuc(a1-2)[Gal(a1-3)]Gal(b1-3)GlcNAc(b1-2)Man(a1-6)]Man(b1-4)GlcNAc(b1-4)GlcNAc
# Procedure, shortened: as §1
# [8] = target: Fuc(a1-2)[Gal(a1-3)]Gal(b1-4)GlcNAc(b1-2)Man
# Procedure, shortened: as §1
# [9] = target: Fuc(a1-2)[GalNAc(a1-3)]Gal(b1-3)GlcNAc(b1-6)GalNAc
# Procedure, shortened: as §1
# [10] = target: Fuc(a1-2)[GalNAc(a1-3)]Gal(b1-4)GlcNAc(b1-2)Man(a1-3)[Fuc(a1-2)[GalNAc(a1-3)]Gal(b1-4)GlcNAc(b1-2)Man(a1-6)]Man(b1-4)GlcNAc(b1-4)GlcNAc
# Procedure, shortened: as §1
# [11] = target: Fuc(a1-2)[GalNAc(a1-3)]Gal(b1-4)GlcNAc(b1-3)[Fuc(a1-2)[GalNAc(a1-3)]Gal(b1-4)GlcNAc(b1-6)]GalNAc
# Procedure, shortened: as §1
# [12] = target: Fuc(a1-3)[Gal3S(b1-4)]Glc
# Procedure, shortened: as §1
# Gal(a1-3)Gal = target: Gal(a1-3)Gal
# Procedure, shortened: as §1
# [13] = target: Gal(a1-3)Gal(b1-4)[Fuc(a1-3)]GlcNAc
# Procedure, shortened: as §1
# [14] = target: Gal(b1-3)[Fuc(a1-4)]GlcNAc
# Procedure, shortened: as §1
# [15] = target: Gal(b1-4)GalNAc(b1-3)[Fuc(a1-2)]Gal(b1-4)GlcNAc
# Procedure, shortened: as §1
# [16] = target: Gal(b1-4)GlcNAc(b1-2)Man(a1-3)Man(b1-4)GlcNAc(b1-4)GlcNAc
# Procedure, shortened: as §1
# [17] = target: Gal(b1-4)GlcNAc(b1-2)[Gal(b1-4)GlcNAc(b1-4)]Man(a1-3)[GlcNAc(b1-4)][Gal(b1-4)GlcNAc(b1-2)[Gal(b1-4)GlcNAc(b1-6)]Man(a1-6)]Man(b1-4)GlcNAc(b1-4)GlcNAc
# Procedure, shortened: as §1
# [18] = target: Gal(b1-4)GlcNAc(b1-3)Gal(b1-3)GlcNAc
# Procedure, shortened: as §1
# [19] = target: Gal(b1-4)GlcNAc(b1-3)Gal(b1-4)GlcNAc(b1-3)Gal(b1-4)GlcNAc
# Procedure, shortened: as §1
# [20] = target: Gal(b1-4)GlcNAc(b1-3)Gal(b1-4)GlcNAc(b1-3)Gal(b1-4)GlcNAc(b1-3)Gal(b1-4)GlcNAc(b1-2)Man(a1-3)[Gal(b1-4)GlcNAc(b1-3)Gal(b1-4)GlcNAc(b1-3)Gal(b1-4)GlcNAc(b1-3)Gal(b1-4)GlcNAc(b1-2)Man(a1-6)]Man(b1-4)GlcNAc(b1-4)[Fuc(a1-6)]GlcNAc
# Procedure, shortened: as §1
# [21] = target: GalNAc(b1-4)GlcNAc(b1-2)Man
# Procedure, shortened: as §1
binder,measurement,setting,value
B1,glycan array binding signal (z-score),[1],2
same,glycan array binding signal (z-score),[2],4.7
same,glycan array binding signal (z-score),[3],4.15
same,glycan array binding signal (z-score),[4],0.552
same,glycan array binding signal (z-score),[5],1.84
same,glycan array binding signal (z-score),[6],0.374
same,glycan array binding signal (z-score),[7],3.23
same,glycan array binding signal (z-score),[8],-0.282
same,glycan array binding signal (z-score),[9],-0.82
same,glycan array binding signal (z-score),[10],4.4
same,glycan array binding signal (z-score),[11],0.323
same,glycan array binding signal (z-score),[12],-0.429
same,glycan array binding signal (z-score),Gal(a1-3)Gal,0.343
same,glycan array binding signal (z-score),[13],0.14
same,glycan array binding signal (z-score),[14],-0.269
same,glycan array binding signal (z-score),[15],-0.749
same,glycan array binding signal (z-score),[16],3
same,glycan array binding signal (z-score),[17],-0.683
same,glycan array binding signal (z-score),[18],-0.932
same,glycan array binding signal (z-score),[19],-1.02
same,glycan array binding signal (z-score),[20],0.003
same,glycan array binding signal (z-score),[21],-0.896
